The values that follow come from PubChem BioAssay AID720690 (Broad Institute, 2013).

Entries with a potency or affinity are not part of this list. Values without a mark were called inactive.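 How the source made its calls: active means every repeat run showing a signal drop whose fitted half-maximal concentration is at most twice the top tested concentration; inconclusive means repeat runs disagree, or flat partial drop, or poor fit; inactive means the rest.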

This test can be described thus: HEK293T cytotoxicity, dose response, cytotoxicity control for miR-122 modulator project, cell-based, activator set, cherry-pick (AID 720690).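 Further: 0% = neutral control wells and -100% = MG132 cytotoxic control wells.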 The following applies: HEK293T viability, CellTiter-Glo luminescence, 48 h; series mostly up to 26 µM; activity change, negative = cytotoxicity: at the top concentration.
Turning to `CCNC(=O)C[C@@H]1CC[C@@H]2[C@@H](COc3ccc(NC(=O)c4ccccc4)cc3C(=O)N2C)O1`, the “activity change, negative = cytotoxicity” value was -2.68% [at 23.5 µM]. As for `CN1C(=O)c2cc(NC(=O)c3cccc(F)c3)ccc2OC[C@@H]2O[C@@H](CC(=O)O)CC[C@@H]21`, the figure is -6.33% [at 23.5 µM]; as for `C[C@@H]1CN([C@@H](C)CO)C(=O)c2cc(NC(=O)Nc3cccc4ccccc34)ccc2O[C@@H](C)CCCCO[C@H]1CN(C)CC1CCCCC1`, -14% [at 12 µM]; as for `CCS(=O)(=O)Nc1ccc2c(c1)C(=O)N(C)[C@@H]1CC[C@@H](CC(=O)NCCCN3CCOCC3)O[C@H]1CO2`, -6.8%.

Consider `CN1CCN(C(=O)C[C@H]2CC[C@@H]3[C@H](COc4ccc(NC(=O)c5cccs5)cc4C(=O)N3C)O2)CC1`, for which the “activity change, negative = cytotoxicity” value was 7.14%. Take `CCCNC(=O)C[C@@H]1CC[C@@H]2[C@H](COc3ccc(NS(=O)(=O)c4ccccc4C)cc3C(=O)N2C)O1`: the “activity change, negative = cytotoxicity” value was -12.3%. `C/C=C/c1ccc([C@@H]2[C@@H](CO)N(C(=O)C3CC3)[C@H]2CN(C)C(=O)CC2CC2)cc1`: the “activity change, negative = cytotoxicity” value was 5%. Consider `COc1cccc(CNC(=O)C[C@@H]2CC[C@H]3[C@H](COc4ccc(NC(C)=O)cc4C(=O)N3C)O2)c1`, for which the “activity change, negative = cytotoxicity” value is -3.81%.

`CCNC(=O)C[C@H]1CC[C@H]2[C@@H](COc3ccc(NS(C)(=O)=O)cc3C(=O)N2C)O1`: the “activity change, negative = cytotoxicity” value is -12.4%.

Take `COc1ccc(-c2c(C(C)=O)c(C)nc3sc4c(c23)NC(c2ccccc2)NC4=O)cc1` (stereo unspecified): the “activity change, negative = cytotoxicity” value was 3.79%. As for `COC(=O)C[C@@H]1CC[C@@H]2[C@H](COc3ccc(NS(=O)(=O)c4ccc(F)cc4)cc3C(=O)N2C)O1`, the figure is -7.83%; as for `COC(=O)C[C@H]1CC[C@@H]2[C@@H](COc3ccc(NC(=O)c4cnccn4)cc3C(=O)N2C)O1`, 10.9%; as for `C/C=C/c1ccc2c(c1)O[C@H](CN(C)C(=O)c1cnccn1)[C@H](C)CN([C@H](C)CO)S2(=O)=O`, 8.36%. Next, `CCOC(=O)CSc1nnnn1-c1cccc2ccccc12`: 1.77%.

For the compound `CNC(=O)C[C@H]1CC[C@@H]2[C@@H](COc3ccc(NC(=O)Nc4ccc(Cl)cc4)cc3C(=O)N2C)O1`, the “activity change, negative = cytotoxicity” value was 2.16% [at 23.5 µM]. As for `CNC(=O)C[C@H]1CC[C@@H]2[C@H](COc3ccc(NC(=O)C(C)C)cc3C(=O)N2C)O1`, the “activity change, negative = cytotoxicity” value was -17.7% [at 23.5 µM].

In the case of `CN1C(=O)c2cc(NC(=O)c3cccs3)ccc2OC[C@@H]2O[C@@H](CC(=O)NCC(F)(F)F)CC[C@H]21`, the “activity change, negative = cytotoxicity” value was -0.216%.

For the compound `CN1C(=O)c2cc(NC(=O)C3CC3)ccc2OC[C@@H]2O[C@H](CC(=O)NC3CCC3)CC[C@H]21`, the “activity change, negative = cytotoxicity” value was -3.55% [at 23.5 µM].

In the case of `CC1(C)CC(=O)c2cnc(NC(=O)c3ccco3)nc2C1`, the “activity change, negative = cytotoxicity” value was 1.49%. For the compound `Cc1nn(C)cc1NC(=O)C[C@H]1CC[C@H]2[C@H](COc3ccc(NC(=O)c4cccc(F)c4)cc3C(=O)N2C)O1`, the “activity change, negative = cytotoxicity” value is -17.4%. As for `CCCCC(=O)OCC(=O)c1[nH]c(C)c(C(=O)OCC)c1C`, the “activity change, negative = cytotoxicity” value was -3.31%. Next, `O=C(Nc1ccccc1F)N1[C@H](CO)[C@@H]2c3ccccc3NC[C@@H]21`: -11.2% [at 23.5 µM]; `Cc1ccc(C2CC(C(F)(F)F)n3nc(C(=O)NCc4ccco4)cc3N2)cc1` (stereo unspecified): 5.97%. With `COc1cc2nc(C3CCC3)n(NC(=O)C3CCCC(OC)C3)c(=O)c2cc1OC` (stereo unspecified), the “activity change, negative = cytotoxicity” value is 7.08%. Next, `COC(=O)C[C@@H]1CC[C@H]2[C@@H](COc3ccc(NC(=O)c4ccc(C(F)(F)F)cc4)cc3C(=O)N2C)O1`: -25.1% [at 23.5 µM]; `COc1cccc(COc2cc3ccccc3nc2C)c1`: -37.7%; `COc1cccc(CNC(=O)C[C@@H]2CC[C@@H]3[C@H](COc4ccc(NC(C)=O)cc4C(=O)N3C)O2)c1`: 0.833%. Next, `Cc1ccc(-c2ccc3c(c2)O[C@H](CN(C)C(=O)CC2CC2)[C@H](C)CN([C@@H](C)CO)S3(=O)=O)cc1`: -17.2%; `Cc1cc(CN(C)C(=O)c2cc(COc3ccc4ncccc4c3)on2)on1`: -14%; `C[C@@H]1CN([C@H](C)CO)S(=O)(=O)c2ccc(C3=CCCC3)cc2O[C@@H]1CN(C)C(=O)C1CCOCC1`: 4.94%. Take `CN1C(=O)c2cc(NC(=O)c3ccc4c(c3)OCO4)ccc2OC[C@H]2O[C@H](CC(=O)O)CC[C@@H]21`: the “activity change, negative = cytotoxicity” value was 1.22%.

Take `COCCN(C[C@@H]1[C@@H](c2ccccc2)[C@H](CO)N1C(=O)C1CCC1)C(C)=O`: the “activity change, negative = cytotoxicity” value was 5.88%. In the case of `CNC(=O)C[C@@H]1CC[C@H]2[C@H](COc3ccc(NC(=O)c4cccc(OC)c4)cc3C(=O)N2C)O1`, the “activity change, negative = cytotoxicity” value was -12.6%.

Regarding `COc1ccc(CC(NC(C)=O)C(=O)N2CCN(C(=O)N(C(C)C)C(C)C)CC2)cc1` (stereo unspecified), the “activity change, negative = cytotoxicity” value is -5.28%.

In the case of `Cc1ccnc(Nc2nc(-c3c(C)nc4sccn34)cs2)c1`, the “activity change, negative = cytotoxicity” value is -39.7%. Next, `CCCC(=O)Nc1ccc2c(c1)C(=O)N(C)[C@@H]1CC[C@H](CC(=O)NCCOC)O[C@H]1CO2`: -5.25%.
